Laboratory results reported in PubChem BioAssay AID1159506 (National Center for Advancing Translational Sciences (NCATS), 2015).
Over roughly 59,000 sequences, the read-out has its median near -0.00055; the lowest 2% begin near -2. The sample as a whole holds a higher share of the lowest values than the screen did.

Assay: Identification of proteins required for the processing of the EWS-FLI1 nascent transcript;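 note: robust z of luciferase light less the median z of siRNAs with the same seed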
Details: TC32 Ewing sarcoma NR0B1-luc vs CMV-luc (EWS-FLI1 target promoter against control promoter), 48 h; screened at 20 nM (by protocol)
Summary of the method: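 Genome-wide siRNA screen (Ambion v4.1, three siRNAs per gene, 20 nM final, RNAiMax) in Ewing sarcoma TC32 cells carrying NR0B1-promoter or CMV-promoter luciferase; OneGlo luciferase read 48 h post-transfection. Data normalized, z-score-MAD transformed and seed-adjusted.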

| Sequence | seed-corrected z-score |
| --- | --- |
| UUGGUUAACCAGGUUCACC against LOC390282 | -2.14 |
| AAUGUAUCUAAGCAACUUC against DDIAS | -0.473 |
| AUACGAUAAGCAGAGGAGG against GLT8D1 | -0.112 |
| UACCUCAUAGGAUAACACC against MPP4 | 0.19 |
| UCUUCUAUCUUGCACAUUG against NLRP9 | 0.587 |
| UGAUGAAGUAGAGACGUGC against EXTL2 | 0.177 |
| AACCGCUCCAUUUUUGCUC against POM121L12 | 0.212 |
| UCCUGCUUCAGUAAAUCUC against MRPL24 | -2.37 |
| ACCGUUAAAACAAGCUUCG against NBAS | 0.0519 |
| UUAGCGGACGGAGGAAUUG against IDH3G | 0.0869 |
| UGUCUUGUAGAUUUCCACC against TATDN1 | -0.0339 |
| UUCAGGACAAUCUUGUUCC against UBL5 | -0.0381 |
| AUAGAUCCUAAAGAACUGG against GPR141 | -0.531 |
| UUCGUGAACAGACAGAACU against OAS2 | -0.385 |
| UCAUUCAUCAGGUUCAUGC against TPD52L1 | 1.32 |
| UGGGAUUCAAGAUCUCCUC against NGEF | -3.75 |
| UUCCGGAUUACACCAGUGC against FAM171A2 | 0.108 |
| UAAAUUUGUCGAGUUGCUC against CFAP99 | 0.485 |
| UCCCAGUUGUGGAUGAUCC against PLEKHM1 | -0.204 |
| UUCCAAGACAGAAAUGAGG against DNHD1 | 0.456 |
| UGACUUAUGAACAUCAAAG against KLHL31 | -1.09 |
| UAUCUUCUAAUGCAAUCCU against RTP2 | 0.814 |
| GUGUGCAUCAGAUGCUCUG against NUTM2F | 1.15 |

| Sequence | seed-corrected z-score |
| --- | --- |
| GAAUGUUCAUGUGAAAUGC against ZNF365 | 1.68 |
| UACUCUUAAAGUGAUGUUA against PPP1R1C | 0.297 |
| UACGAUCAAAGGUUGAUUC against ATF7IP | -4.54 |
| UCGCUGUCGAGCAGUAAGC against INO80B | -2.1 |
| UGUUGUUUACGUUCGAUUG against ADD3 | -0.745 |
| UUCCUAAUAAACCCAGCGC against SOWAHD | -0.0823 |
| UGGGAUCUAACUCCUUAGC against IFT172 | -2.76 |
| AGCUGGUCAAUGUAGUCGC against MAPK11 | 0.202 |
| UUCUUAUCAGCAGCUAGUC against CKAP5 | -2.74 |
| UAUUCCCUAAUAAAGCAGG against ZMYM5 | 0.289 |
| UAGAAUUUCUCGUACAACC against RALGPS1 | 0.75 |
| AAUGCGACGAGACAAGAUG against WASF2 | 0.812 |
| AUUUUGUCACUGGAAAGGC against OIP5 | 0.784 |
| UAUAGUUAAAUCCAUCAUC against CALU | 0.272 |
| UAAGUAGAUGGAGGACACC against MRGPRF | -2.16 |
| UUUGCAAUGACACGAAGCC against APOL4 | 0.249 |
| UUGAGUCUUAGCAAUGUGA against KIAA0895L | -0.000345 |
| UCUCUGUCCUCAAAAGUGG against CLCN4 | -0.277 |
| UAGGUCAGAAGCAACCUGC against C10orf111 | 2.42 |
| UUAGGGACGAUGUCCACGG against RSPH6A | -0.977 |
| UAUGUACAUGCAGCAGGCC against PVRL4 | -0.603 |
| UAUAUGUCUCGCAUUUGCC against TRE17 | -1.17 |
| UUAGUUUCUACAUUAUUGU against ENTPD1-AS1 | 0.559 |

| Sequence | seed-corrected z-score |
| --- | --- |
| UCAGAGAUCAAAGAGAAGU against TUBB4A | 0.356 |
| AACCGUUCAUCCUUCGUGC against KLHL6 | -0.163 |
| UUCUGCUUCCGGUAAAUGC against SH3TC1 | -0.467 |
| UUGUAUGAUUUUGCAAUUG against LINC01014 | -0.168 |
| UCUCUAUCAGUUCUCUUGG against RBM20 | -0.358 |
| UAAUGUCCAAGAUGGUCAC against CELSR1 | 0.481 |
| UUAAUGGGAAGUUCUGGUG against ALG8 | -0.153 |
| UUUCAUCUGAAGACAGGAC against DDIT3 | -1.09 |
| UUUUAUUCCCUGUAUCAUG against ZNF619 | -2.89 |
| UACAGUAUCAGCUUCUACA against LOC643855 | 0.618 |
| UGUGGACAAGGUCUAGGGC against LOC401317 | -2.18 |
| AAGGCAACAGUGUCCCAUG against SMIM22 | -1.28 |
| UCCUGGUUCACCAAUUUCU against COL9A1 | -0.362 |
| UUAGAUCCAUGCUAUAAGC against PMS2P12 | -0.142 |
| UGCGAAUCUGCUAGGAUGC against GLTSCR1L | 0.0332 |
| UAUGGUUAGAAGAUAUCCC against IDS | 1.1 |
| UACUGUAUAGGAAACGAUC against ESPL1 | -0.0398 |
| UUUAGGUACAGAAUCCCUG against HDHD3 | 0.511 |
| UCUACUUUUCACAAUGACC against GCLM | -0.666 |
| AAUGUAGUAAAUGCAAGUU against C3orf79 | -0.0591 |
| UCCGUUAUAAACAAACAGG against ITGA11 | -0.259 |
| UAUUUCCAUCGGAUGAUGC against GJD3 | -0.0376 |
| UAUCUGAGGAGUUCUGACC against SLC22A2 | 0.452 |

| Sequence | seed-corrected z-score |
| --- | --- |
| UUAAUGGUGACCUUGACCU against C19orf47 | -0.413 |
| UAUCUUGCAUAAGUCUUGU against XRCC6BP1 | 1.28 |
| UGCUGCUUCCCUAAGAUCC against ATG4A | 0.243 |
| UUCUCAUCAAGCUGUCUCC against SH3RF2 | 0.136 |
| UGUCAUAUACGCUCCAUAC against EYA4 | -0.104 |
| UAUGUAACAGGAUCCUGCC against RFC1 | 0.0202 |
| AUACCGAUCAUAGCACAUC against OR2A12 | 0.195 |
| UCUAGGAAAAGGACUCGGC against IKZF2 | 0.168 |
| UUCAGCAUCUUUGUCGACC against RTFDC1 | -0.168 |
| AAAUCGAUAAUCACUUAGG against ZNHIT6 | 0.142 |
| UUCAGCACAGAGAAAUUCG against SHISA2 | 1.31 |
| UUCCGUGUGAAACAGAUGG against ARMC4 | 0.434 |
| UACUCGAAGAUUUCCGUCC against SEC16B | -0.242 |
| UGAUGGUCAACUUGAUGCC against LCK | -4.01 |
| UAAUGUCUAAGGAAGAUUU against ZBTB8A | 0.693 |
| UGCGUUUUUAAGCAUGUGC against RPL17 | -2.46 |
| UUGACAGCAAUCACAGUGG against AWAT2 | 0.583 |
| ACACUCAAAAUUACCAGCU against LEMD2 | -1.09 |
| AUAGUUUAUAAGUCCUAUC against CGRRF1 | 0.53 |
| AAGUGAAUAGAAAACAUCC against SUN5 | 1.29 |
| UCUUGUCGAAAAGCUCACC against KIAA1161 | 0.789 |
| UGUUCUUGUAUUUCGCUUG against ZBED9 | -0.528 |
| UCCACUUAAACACUCCUCC against DCLRE1C | -2.25 |

| Sequence | seed-corrected z-score |
| --- | --- |
| UCUCCUGUAACAGACUCUG against ERICH1 | 0.83 |
| AGUAUAACCAGUGGGAGGC against EWSR1 | -5.73 |
| UUGUGCACCACGAGCAUGG against B3GNT7 | -1.07 |
| UUUUCCUUAAUUAACGGCA against DTYMK | -0.22 |
| AAACUGAGAAACAUCAAGG against ZNF433 | -1.01 |
| ACUGUUAUCAGGAAAGUCC against PLCB2 | -0.539 |
| UUCUUAACAUAGGGCAUGG against RRM2B | -0.284 |
| UCCGAAAGCACCACGAUGA against SIGIRR | 0.222 |
| UGAACCGAGACUGUGGCAC against SERF1B | -0.313 |
| UAUUAUUCGACUCAUGGUC against EFCAB2 | -2.54 |
| AUCUGCUUAAUCUUUACAC against OR51F2 | -2.93 |
| UGUAGGAACACUCAUCACC against KCNA4 | -2.42 |
| UAGUAAGAAGAGUCAAUGC against PGA5 | -0.472 |
| UAGUAAAUGAACGAAGGCG against MAD2L1 | 0.0839 |
| UCCAGUUCCAGAACUAUCU against HES2 | 0.537 |
| UAUCCAUUUUCCUCUAUCC against FGF10 | -0.261 |
| AGAUGUGAUAGUGCUCUGG against TMEM52B | -2.02 |
| AGAAGAUGAAUCACAGAGC against BAGE4 | -0.377 |
| UUGCUAUCCAUGUAUAGCC against SLITRK1 | 0.475 |
| ACUGCUUUGACAUCUGGGC against SNF8 | -0.699 |
| UAGGAUUAAAUUAAUCCUC against GNE | -0.0404 |
| AUACUGGAUAUCAUAGUUC against ARG2 | -2.32 |
| UACAGACAUAUGUACAUCC against CCDC12 | -2.89 |

| Sequence | seed-corrected z-score |
| --- | --- |
| AUAGGUACCAGGUAUGAGC against FOXM1 | 0.087 |
| UUGACGUGCAUGAAGGACC against DUSP3 | -0.254 |
| UAUGUGCACACGGUCUUGA against NRN1 | -1.7 |
| AUCUUGGACAGUAUCAGCC against IQCF1 | -2.36 |
| UCGUGAUUACGUUAAGUGC against CCNH | 0.304 |
| UUUAUGGAUCUAAUUGUCG against CBWD1 | 0.289 |
| UCUUCGUAGAUGACAUUCC against ERO1A | 0.442 |
| UUAUUUAUGUAGUUCAGGA against IZUMO4 | -1.87 |
| UAGCUGUGAACAGUACCCG against MPL | -2.07 |
| AAGUUUAGCAAAGACCUGC against VPS39 | -2.66 |
| AGAUCUAUUACUUCCAGGG against LRRC34 | -3.45 |
| UUUCGCAGUUGUAAGACCG against CROCCP3 | 0.0641 |
| UGAGGUUAAAGAAGGUGAC against HRH3 | -0.214 |
| AUGAAGCUCAGUCAGGUCG against TMCC2 | -2.16 |
| UGACGUGAUAGCUUGAACC against EXPH5 | 0.908 |
| UCUGCGGAAACUUUGGUGG against CDH11 | -0.023 |
| UCAGGGUUAGAGGUAGUGG against SMCR8 | 0.401 |
| UUCAAUCAGAUCGAAGAGC against CLK2 | 0.0394 |
